Results as given in PubChem BioAssay AID1159580 (chemical genetic matrix, 2015).
The campaign covered roughly 5,500 compounds. About 2,000 (36%) were called active. Roughly 18% stayed inconclusive and do not appear here. Cut-off read from the data, not from the text of the source: active = normalized growth mostly below about 0.91 (no sharp cut-off); inconclusive = no clear call, values can overlap the other calls; inactive = mostly above about 0.92. The list shows a part of the results.

Test: chemical genetic growth profiling, strain panel (AID 1159580);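 note: tested at 20 µM; growth read once vehicle control cultures reached saturation at 30 °C; 1 = growth at the plate median or of vehicle wells; lower values mean less growth of the strain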
Conditions: S. cerevisiae deletion strains, growth OD

Measured: normalized growth

C=CC(N)CCC(=O)O (stereo not drawn)
inactive: locus YAL013W, strain DEP1, hits give low values 1.02 | locus YAL021C, strain ccr4, hits give low values 0.971 | locus YAL026C, strain drs2, hits give low values 0.984 | locus YAL030W, strain snc1, hits give low values 0.985 | locus YAL040C, strain CLN3, hits give low values 1.07 | locus YBL061C, strain skt5, hits give low values 0.976 | locus YBR009C, strain hhf1, hits give low values 0.99 | locus YBR023C, strain chs3, hits give low values 0.965 | locus YBR171W, strain sec66, hits give low values 0.955 | locus YBR231C, strain swc5, hits give low values 0.99 | locus YBR279W, strain paf1, hits give low values 0.986 | locus YCL011C, strain gbp2, hits give low values 0.975 | locus YCL016C, strain dcc1, hits give low values 0.976 | locus YCL061C, strain MRC1 (second series), hits give low values 1 | locus YCL061C, strain MRC1, hits give low values 0.973 | locus YCL069W, strain vba3, hits give low values 0.98 | locus YCR088W, strain abp1, hits give low values 0.986 | locus YDL005C, strain med2, hits give low values 0.977 | locus YDL040C, strain nat1, hits give low values 0.984 | locus YDR001C, strain nth1, hits give low values 0.975 | locus YDR069C, strain doa4, hits give low values 0.992 | locus YDR137W, strain rgp1, hits give low values 0.94 | locus YDR150W, strain NUM1, hits give low values 1 | locus YDR159W, strain sac3, hits give low values 1.01 | locus YDR195W, strain ref2 1 | locus YDR297W, strain sur2, hits give low values 0.986 | locus YDR334W, strain swr1, hits give low values 0.972 | locus YDR335W, strain msn5, hits give low values 0.981 | locus YDR363W, strain ESC2, hits give low values 0.993 | locus YDR392W, strain spt3, hits give low values 0.922 | locus YEL003W, strain gim4, hits give low values 0.996 | locus YEL037C, strain rad23, hits give low values 0.975 | locus YEL061C, strain CIN8 (second series), hits give low values 0.982 | locus YER002W, strain NOP16, hits give low values 0.993 | locus YER015W, strain faa2, hits give low values 0.992 | locus YER016W, strain bim1, hits give low values 0.999 | locus YER111C, strain swi4, hits give low values 0.973 | locus YER155C, strain BEM2 (second series), hits give low values 0.988 | locus YFR010W, strain ubp6, hits give low values 0.972 | locus YGL167C, strain pmr1, hits give low values 0.973 | locus YGL173C, strain kem1, hits give low values 0.975 | locus YGL227W, strain vid30, hits give low values 0.99 | locus YGL240W, strain doc1, hits give low values 0.993 | locus YGL253W, strain hxk2, hits give low values 0.98 | locus YGR078C, strain PAC10, hits give low values 0.987 | locus YGR229C, strain SMI1, hits give low values 1.03 | locus YHR013C, strain ard1, hits give low values 0.973 | locus YHR027C, strain rpn1, hits give low values 0.972 | locus YHR142W, strain chs7, hits give low values 0.94 | locus YJL092W, strain hpr5, hits give low values 0.983 | locus YJL095W, strain BCK1 (second series), hits give low values 0.987 | locus YJL115W, strain asf1, hits give low values 0.972 | locus YJL129C, strain trk1, hits give low values 0.977 | locus YJL154C, strain vps35, hits give low values 0.974 | locus YJL164C, strain tpk1, hits give low values 0.979 | locus YJL166W, strain qcr8, hits give low values 0.971 | locus YJL187C, strain SWE1, hits give low values 0.983 | locus YJR075W, strain HOC1, hits give low values 1.01 | locus YKL160W, strain elf1, hits give low values 0.964 | locus YKR026C, strain gcn3, hits give low values 0.983 | locus YKR091W, strain srl3, hits give low values 0.985 | locus YLL001W, strain dnm1, hits give low values 0.96 | locus YLL026W, hits give low values 1 | locus YLL041C, strain sdh2, hits give low values 0.981 | locus YLR027C, strain aat2, hits give low values 0.984 | locus YLR221C, strain rsa3, hits give low values 0.958 | locus YLR258W, strain gsy2, hits give low values 0.981 | locus YLR262C, strain YPT6 (second series), hits give low values 0.975 | locus YLR320W, strain mms22, hits give low values 0.952 | locus YLR342W, strain FKS1, hits give low values 0.97 | locus YLR357W, strain rsc2, hits give low values 0.971 | locus YLR370C, strain arc18, hits give low values 0.968 | locus YLR384C, strain iki3, hits give low values 0.965 | locus YML120C, strain ndi1, hits give low values 0.981 | locus YMR058W, strain fet3, hits give low values 0.98 | locus YMR125W, strain sto1, hits give low values 0.968 | locus YMR129W, hits give low values 0.988 | locus YMR205C, strain PFK2, hits give low values 0.955 | locus YMR231W, strain pep5, hits give low values 0.97 | locus YMR307W, strain GAS1, hits give low values 1.02 | locus YNL071W, strain lat1, hits give low values 0.986 | locus YNL128W, strain TEP1, hits give low values 0.972 | locus YNL175C, strain NOP13, hits give low values 0.99 | locus YNL197C, strain WHI3, hits give low values 0.994 | locus YNL209W, strain ssb2, hits give low values 0.991 | locus YNL224C, strain SQS1, hits give low values 0.991 | locus YNL248C, strain rpa49, hits give low values 0.968 | locus YNL322C, strain KRE1 (second series), hits give low values 0.967 | locus YNR049C, strain mso1, hits give low values 0.994 | locus YOR001W, strain rrp6, hits give low values 0.996 | locus YOR070C, strain gyp1, hits give low values 0.998 | locus YOR080W, strain dia2, hits give low values 0.974 | locus YOR083W, strain WHI5 (second series), hits give low values 0.991 | locus YOR083W, strain WHI5, hits give low values 0.967 | locus YOR106W, strain vam3, hits give low values 0.961 | locus YOR265W, strain rbl2, hits give low values 0.98 | locus YOR270C, strain vph1, hits give low values 0.939 | locus YOR290C, strain snf2, hits give low values 0.945 | locus YPL051W, strain arl3, hits give low values 0.973 | locus YPL055C, strain LGE1, hits give low values 1 | locus YPL078C, strain atp4, hits give low values 0.961 | locus YPL106C, strain sse1, hits give low values 0.971 | locus YPL240C, strain hsp82, hits give low values 0.986
